Data published in PubChem BioAssay AID1259343 (VanderVen Lab, College of Veterinary Medicine, Cornell …, 2017).
Among all 6,200 compounds or so, about 2,900 (47%) were called active. So high a share suggests a set chosen from earlier hits. This is one part of the list. Values without a mark were called inactive. Rule as the data show it: active = inhibition above about 50%; inactive = the rest.

Experiment: Mycobacterium tuberculosis growth inhibition, primary screen (AID 1259343)
Conditions: inhibition: at 10 µM, hits give high values; outcome: 10 uM

Structure (SMILES) | inhibition
COC(=O)C(C)Sc1ncnc2c1nnn2-c1ccc(F)cc1 (configuration not stated) | 76.7% (active)
CCc1cc(OCCCCn2cnc3ccccc3c2=O)ccc1Cl | 64.6% (active)
O=C(Nc1cccc(-c2cccc(F)c2)c1)C1CCN(CCCn2cccn2)CC1 | 89.5% (active)
OC1(c2ccccc2)CC(=NC2=NN(c3ccccc3)CC2)C=C1c1ccccc1 (configuration not stated) | 84% (active)
CC(c1nnc(-c2ccccc2)o1)N(C)CC12CC3CC(CC(C3)C1)C2 (configuration not stated) | -23%
Cc1cc(NC(=O)C(C)Oc2ccccc2)n(-c2nc3c(c(=O)[nH]2)CCC3)n1 (configuration not stated) | 100% (active)
C=CCn1c(SCc2c(C)noc2C)nc2sc(C)c(C)c2c1=O | 30.8%
CCCc1nn(-c2cccc(Cl)c2)c([O-])c1C1=C([n+]2cccc(CC)c2)C(=O)N(CC(C)C)C1=O | 41.4%
Cc1ccccc1-c1nc(CN2CCN(c3ncc4ccccc4n3)CC2)c(C)o1 | 20.3%
O=C1NC(=O)N(C2CCCCC2)C(=O)C1=CC=Cc1ccco1 | 19.5%
FC(F)Oc1ccc(-c2csc(=Nc3cccnc3)n2CC2CCCO2)cc1 (configuration not stated) | 38.5%
O=S(=O)(Nc1ccc(F)c(F)c1)c1cc(Cl)ccc1Cl | 95.3% (active)
Cc1cc(C)cc(NC(=O)c2ncn(-c3ccccc3C)n2)c1 | 77.4% (active)
CCOc1ccc2oc(C(=O)NC(C)(C)CC)c(C)c2c1 | 64% (active)
C1=CC(c2ccc(C=NNc3nc4ccccc4s3)s2)CC1 (configuration not stated) | 99.1% (active)
O=[N+]([O-])c1ccc(CON=Cc2ccc(OC(F)F)cc2)cc1 | 55.5% (active)
O=S(=O)(Nc1ccc(F)c(Cl)c1)c1ccc(Cl)s1 | 52.7% (active)
Cc1cc(=O)[nH]c(-n2nc(C)cc2NC(=O)/C=C/c2ccc3c(c2)OCO3)n1 | 101% (active)
COC(=O)c1cnc(Nc2nc(C(N)c3ccccc3Cl)cs2)nc1C(F)(F)F (configuration not stated) | 94% (active)
O=C(Nc1ccc(Oc2ccccc2)nc1)C1CCN(Cc2cccc3nonc23)CC1 | inactive
N#Cc1ccc(S(=O)(=O)N2CCN(c3ccccc3F)CC2)cc1 | 8.35%
CC(C)(C)N=C1NN=C(c2ccc3ccccc3c2)CS1 | 9.77%
Cc1ccc(C(=O)OCc2cc(C)on2)c(O)c1 | -29.5%
CCOc1ccc(Nc2nc(-c3c(C)nc4ccccn34)cs2)cc1 | 61.2% (active)
CC(=O)c1nnc2c(-c3ccccc3)c(C)nn2c1C | 89.5% (active)
Cc1ccc(Cl)cc1N1CCN(C(=O)c2ccc(=O)[nH]c2)CC1 | 32.4%

Structure (SMILES) | inhibition
CN(CC1Cc2ccccc2O1)C(=O)Nc1nc(-c2ccccc2)ns1 (configuration not stated) | 4.41%
c1ccc(OCc2noc(CN3CC[C@@H]4CCCC[C@H]4C3)n2)cc1 | 66.7% (active)
O=C(/C=C/c1ccccc1)c1ccc(O)cc1O | 96.2% (active)
O=S(=O)(Nc1nc2ccccc2nc1OCC(F)(F)F)c1cccs1 | 71.9% (active)
CC(C)CCn1c(SCC(=O)NC(C)(C)C)nc2cc(Cl)ccc2c1=O | 88.4% (active)
Cc1nc(NC(=O)c2cccc(Br)c2)oc1C | 94.3% (active)
O=C1c2ccccc2S(=O)(=O)N1c1ccc(Cl)cc1 | 60.5% (active)
CCCCc1nc2sc3c(NCCN4CCOCC4)ncnc3c2c2c1COC(C)(C)C2 | 71.5% (active)
CC(C)CCNC(=O)CSc1nc2ccccc2o1 | 6.9%
CCOc1cc(C=CC(=O)c2ccc(Cl)cc2)ccc1O | 54% (active)
COc1ccc(-c2nnc(SCC(=O)NC(C)(C)C)o2)cc1 | 38.2%
N#Cc1cc2c(nc1SCC(=O)OCc1ccccc1)CCC2 | 41.5%
O=C(O)c1cc(-c2ccccc2F)nc2cc(-c3ccccc3)nn12 | 71.8% (active)
Cc1ccc(-c2ccc(=O)n(Cc3ccccc3)n2)cc1 | 24%
CCOc1cc(C)ccc1NC(=O)CN1Cc2ccccc2C1 | 14.2%
CCOC(=O)CN1C(=O)CSC1=CC#N | 26.1%
O=C(CCNc1ccc(Cc2ccncc2)cc1)c1ccc2c(c1)OCO2 | 84.6% (active)
O=C1CCCc2c1[nH]c1ccc(-c3ccccc3CO)cc21 | 90.3% (active)
O=S(c1ccccc1)c1ccc2nnnn2n1 (configuration not stated) | -44%
Cc1cc(NC(=O)CN2CCN(CC3CCCO3)CC2)ccc1Cl (configuration not stated) | 66.5% (active)
COc1cccc(Nc2nccc3c2cc(-c2ccc(N(C)C)cc2)n3C)c1 | 81.2% (active)
CN(c1ccccc1)c1nnc(C(O)c2cc(F)c(F)c(F)c2)s1 (configuration not stated) | 69.1% (active)
CCOc1ccc(OCCOc2ccc([N+](=O)[O-])cc2)cc1 | 26.5%
Cc1ccc(OCc2cc(C(=O)N3CCC(C(=O)c4ccccc4)CC3)no2)cn1 | inactive
O=C(NNC(=O)C12CC3CC(CC(C3)C1)C2)c1sccc1-n1cccc1 | 61.1% (active)
Cc1cc(=O)[nH]c(-n2nc(C)cc2NC(=O)c2cccc([N+](=O)[O-])c2)n1 | 100% (active)

Structure (SMILES) | inhibition
CC1CCC(NC(=O)c2ccc(Br)o2)CC1 (configuration not stated) | 25.1%
CNC(=O)C1Sc2nc3scc(-c4ccccc4)c3c(=O)n2N=C1C (configuration not stated) | 41.4%
CCc1nc2cc(NC(=O)CC3CCCCC3)ccc2o1 | 89.5% (active)
CCCCNC(=S)N(C)N=Cc1ccc(C)s1 | -20.6%
COc1ccc(Br)cc1S(=O)(=O)Oc1ccc2ccccc2c1 | 95.9% (active)
O=C(Nc1ccc(Oc2ccccc2)nc1)C1CCN(C(=O)C2=CCCC2)CC1 | 44%
CCc1cc(=O)[nH]c(-n2nc(C)cc2NC(=O)c2cccc3ccccc23)n1 | 13.9%
CCCCCCCCNC(C)C(O)c1ccc(SC(C)C)cc1 (configuration not stated) | 3.63%
COc1ccc(N(CC(F)(F)F)C(=O)CCl)cc1 | 84.1% (active)
Cc1nc(-n2nc(C3CC3)cc2NC(=O)c2ccccc2Cl)[nH]c(=O)c1C | 80.4% (active)
O=C(NC1CCCC1)c1ccccc1NS(=O)(=O)c1ccc(F)c(F)c1F | 18.7%
CSc1cccc(NC(=O)c2cc(=O)c(OCc3ccc(F)cc3)c[nH]2)c1 | 85.5% (active)
CC(Cc1cnccn1)NC(=O)CCc1nnc(CCC2CCCCC2)o1 (configuration not stated) | 33.8%
O=C(Nc1nc(-c2ccc(Cl)cc2)cs1)C1CC(=O)N(C2CC2)C1 (configuration not stated) | 21.7%
Cn1c(=O)c([N+](=O)[O-])c(N2CCN(Cc3cccc4ccccc34)CC2)c2ccccc21 | 59% (active)
Cc1cc(=O)[nH]c2sc(C(=O)Nc3ccc(Br)cc3)c(N)c12 | 79.5% (active)
CN(Cc1ccc(-c2ccc(Cl)cc2)o1)C(=O)CNC(=O)c1ccccc1 | 72.2% (active)
CCOc1cc(S(=O)(=O)N2CCCCC2CC)ccc1Br (configuration not stated) | -6.56%
CC(C)N1C(=O)C(=NN2C(=O)CSC2=S)c2ccccc21 | -42.2%
COc1ccc(C(=O)Nc2cc(C3CC3)nn2-c2nc(C)c(C)c(=O)[nH]2)c(OC)c1 | 90% (active)
FC(F)(F)c1ccc(-c2cnnc(N3CCC(c4ccncc4)CC3)n2)cc1 | 37.4%
c1cnc(N2CCN(Cc3csc(-c4cccs4)n3)CC2)nc1 | 40.8%
O=C(Nc1ccc(N2CCc3ccccc32)cc1)C1CCOC1 (configuration not stated) | 74.7% (active)
Clc1ccc(Cn2ccnc2CNc2ccccc2)c(Cl)c1 | 28.2%
COc1ccc(CN2CCN(c3ncnc4c3cnn4-c3ccccc3)CC2)cc1F | 82.1% (active)
CC(=O)Oc1ccc2c(=O)oc(COc3ccc(C)c(C)c3)nc2c1 | 60.8% (active)

Structure (SMILES) | inhibition
O=C(Cc1cc(-c2ccc(F)cc2F)on1)NCCc1ccccc1 | 93.5% (active)
CCc1c(C)nc(-n2nc(C)cc2NC(=O)c2ccccc2C)[nH]c1=O | 12.6%
O=S(=O)(/C=C/c1ccccc1)NC1CCCCC1 | 17%
Cc1ccc(Nc2nc(-c3ccccc3)nc(Cl)c2N)cc1 | 45.9%
Cc1cccc(-c2ccc(CNC(=O)c3ccc(=O)n(C)n3)cc2)c1 | 55.3% (active)
CC(C)c1ccc2[nH]c3c(c2c1)CCC/C3=N\N=C/c1ccncc1 | 78.2% (active)
CC(CC(=O)Nc1ccccc1-c1nn[nH]n1)CC(C)(C)C (configuration not stated) | -15.1%
CCOC(=O)C1(Cc2cccc(OC)c2)CCN(CC#Cc2ccccc2)CC1 | 28.5%
CC(C)COc1ccc(NC(=O)c2nn(C)c(=O)c3ccccc23)cc1Cl | 24.1%
CCC(=O)C1=C(c2ccc(Br)cc2)N(C(=O)CC)n2cnnc2S1 | 8.79%
Clc1ccc(-n2ncc3c2CCN(Cc2cc4c(cc2Cl)OCO4)C3)cc1 | 23.9%
CCNCC#CCOc1ccc(C)c(C)c1 | -6.66%
C=CCn1cnc2c(c1=O)c1nc3ccccc3nc1n2CCC(C)C | 12.7%
CCCC(C)Nc1ncnc2sc3c(c12)CCC(C)C3 (configuration not stated) | 84.8% (active)
Cc1cccc(-c2ccc(NC(=O)C3CCN(C(=O)Cn4cccn4)CC3)cc2)c1 | inactive
Cc1cc(C)cc(NC(=O)CSc2nccn(-c3cccc(F)c3)c2=O)c1 | 66.8% (active)
COc1ccc(NCc2ccc(OC)c(Br)c2)cn1 | -17.8%
N#Cc1c(Cl)cccc1NCC1CN(Cc2ccccc2)CCO1 (configuration not stated) | 57.3% (active)
c1csc(-c2nc(COc3ccc4c(c3)CCC4)co2)c1 | -21.4%
CCc1ccc(C(C)NS(=O)(=O)CC2CCCCC2)cc1 (configuration not stated) | 24.7%
Cc1ccccc1C(=O)Nc1cc(-c2ccco2)nn1-c1nc(C)c(C)c(=O)[nH]1 | -10.1%
Cn1nc(C(C)(C)C)cc1NC(=O)c1ccc(C(F)(F)F)cc1 | 21.5%
Cc1ccc(NC(=O)CNC(=O)c2ccccc2)cc1C | -8.08%
CCCCCC(C)NC(=O)c1ccc([N+](=O)[O-])s1 (configuration not stated) | -12.6%
